In PMC11006913:

Assays:
Experiment in all cases: PBM; 200 nM protein, PBS
Conditions in all cases: dsDNA, one strand shown
CRX [1] = target: CRX (Homo sapiens, UniProt O43186 26-111)
CRX [2] = target: CRX (Homo sapiens, UniProt O43186 26-111, E42D)
CRX [3] = target: CRX (Homo sapiens, UniProt O43186 26-111, R41L)
Sequence of CRX (Homo sapiens, UniProt O43186 26-111, R41L) (O43186 26-111 R41L): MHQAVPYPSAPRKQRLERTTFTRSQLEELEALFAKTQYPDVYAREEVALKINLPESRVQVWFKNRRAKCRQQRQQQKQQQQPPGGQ

Sequence of CRX (Homo sapiens, UniProt O43186 26-111, E42D) (O43186 26-111 E42D): as the sequence (O43186 26-111 R41L) above, with L16R, E17D counted along it
Sequence of CRX (Homo sapiens, UniProt O43186 26-111) (O43186 26-111): as the sequence (O43186 26-111 R41L) above, with L16R counted along it

Sequence | binding signal (CRX [1]) | binding signal (CRX [2]) | binding signal (CRX [3])
GAACGTTC | 8.02 upbm affinity estimate (log intensity, higher = more binding, comparable within an allelic series) | 7.99 upbm affinity estimate (log intensity, higher = more binding, comparable within an allelic series) | 8.07 upbm affinity estimate (log intensity, higher = more binding, comparable within an allelic series)
CAACCTGC | 8.42 upbm affinity estimate (log intensity, higher = more binding, comparable within an allelic series) | 8.42 upbm affinity estimate (log intensity, higher = more binding, comparable within an allelic series) | 8.35 upbm affinity estimate (log intensity, higher = more binding, comparable within an allelic series)
CCTCGCCC | 8.43 upbm affinity estimate (log intensity, higher = more binding, comparable within an allelic series) | 8.52 upbm affinity estimate (log intensity, higher = more binding, comparable within an allelic series) | 8.44 upbm affinity estimate (log intensity, higher = more binding, comparable within an allelic series)
CCGAACCG | 8.21 upbm affinity estimate (log intensity, higher = more binding, comparable within an allelic series) | 8.3 upbm affinity estimate (log intensity, higher = more binding, comparable within an allelic series) | 8.28 upbm affinity estimate (log intensity, higher = more binding, comparable within an allelic series)
GCGTGCAC | 8.43 upbm affinity estimate (log intensity, higher = more binding, comparable within an allelic series) | 8.37 upbm affinity estimate (log intensity, higher = more binding, comparable within an allelic series) | 8.37 upbm affinity estimate (log intensity, higher = more binding, comparable within an allelic series)
CACGGCGA | 8.27 upbm affinity estimate (log intensity, higher = more binding, comparable within an allelic series) | 8.25 upbm affinity estimate (log intensity, higher = more binding, comparable within an allelic series) | 8.27 upbm affinity estimate (log intensity, higher = more binding, comparable within an allelic series)
GTAGCAAC | 8.55 upbm affinity estimate (log intensity, higher = more binding, comparable within an allelic series) | 8.49 upbm affinity estimate (log intensity, higher = more binding, comparable within an allelic series) | 8.42 upbm affinity estimate (log intensity, higher = more binding, comparable within an allelic series)
GGTCGAAC | 8.09 upbm affinity estimate (log intensity, higher = more binding, comparable within an allelic series) | 8.11 upbm affinity estimate (log intensity, higher = more binding, comparable within an allelic series) | 8.1 upbm affinity estimate (log intensity, higher = more binding, comparable within an allelic series)
GCGTGACC | 8.46 upbm affinity estimate (log intensity, higher = more binding, comparable within an allelic series) | 8.49 upbm affinity estimate (log intensity, higher = more binding, comparable within an allelic series) | 8.39 upbm affinity estimate (log intensity, higher = more binding, comparable within an allelic series)
AATCCAAC | 10.9 upbm affinity estimate (log intensity, higher = more binding, comparable within an allelic series) | 10.8 upbm affinity estimate (log intensity, higher = more binding, comparable within an allelic series) | 10.7 upbm affinity estimate (log intensity, higher = more binding, comparable within an allelic series)
AAGATTAT | 12.9 upbm affinity estimate (log intensity, higher = more binding, comparable within an allelic series) | 12.8 upbm affinity estimate (log intensity, higher = more binding, comparable within an allelic series) | 12.8 upbm affinity estimate (log intensity, higher = more binding, comparable within an allelic series)
GGCGTCCC | 8.17 upbm affinity estimate (log intensity, higher = more binding, comparable within an allelic series) | 8.13 upbm affinity estimate (log intensity, higher = more binding, comparable within an allelic series) | 8.1 upbm affinity estimate (log intensity, higher = more binding, comparable within an allelic series)
AATTCCAT | 10.2 upbm affinity estimate (log intensity, higher = more binding, comparable within an allelic series) | 10.1 upbm affinity estimate (log intensity, higher = more binding, comparable within an allelic series) | 9.91 upbm affinity estimate (log intensity, higher = more binding, comparable within an allelic series)
CCGGATAA | 11.5 upbm affinity estimate (log intensity, higher = more binding, comparable within an allelic series) | 11.3 upbm affinity estimate (log intensity, higher = more binding, comparable within an allelic series) | 10.9 upbm affinity estimate (log intensity, higher = more binding, comparable within an allelic series)
CATGACAG | 8.34 upbm affinity estimate (log intensity, higher = more binding, comparable within an allelic series) | 8.16 upbm affinity estimate (log intensity, higher = more binding, comparable within an allelic series) | 8.25 upbm affinity estimate (log intensity, higher = more binding, comparable within an allelic series)
GAAGTTCC | 8.51 upbm affinity estimate (log intensity, higher = more binding, comparable within an allelic series) | 8.44 upbm affinity estimate (log intensity, higher = more binding, comparable within an allelic series) | 8.28 upbm affinity estimate (log intensity, higher = more binding, comparable within an allelic series)
AATCACTA | 10.3 upbm affinity estimate (log intensity, higher = more binding, comparable within an allelic series) | 10.2 upbm affinity estimate (log intensity, higher = more binding, comparable within an allelic series) | 9.96 upbm affinity estimate (log intensity, higher = more binding, comparable within an allelic series)
CCAGTGCA | 8.15 upbm affinity estimate (log intensity, higher = more binding, comparable within an allelic series) | 8.21 upbm affinity estimate (log intensity, higher = more binding, comparable within an allelic series) | 8.38 upbm affinity estimate (log intensity, higher = more binding, comparable within an allelic series)
GGGAGACA | 8.13 upbm affinity estimate (log intensity, higher = more binding, comparable within an allelic series) | 8.2 upbm affinity estimate (log intensity, higher = more binding, comparable within an allelic series) | 8.26 upbm affinity estimate (log intensity, higher = more binding, comparable within an allelic series)

Sequence | binding signal (CRX [1]) | binding signal (CRX [2]) | binding signal (CRX [3])
GACCGAAC | 7.97 upbm affinity estimate (log intensity, higher = more binding, comparable within an allelic series) | 8.09 upbm affinity estimate (log intensity, higher = more binding, comparable within an allelic series) | 8.18 upbm affinity estimate (log intensity, higher = more binding, comparable within an allelic series)
AAGTATAA | 10.6 upbm affinity estimate (log intensity, higher = more binding, comparable within an allelic series) | 10.5 upbm affinity estimate (log intensity, higher = more binding, comparable within an allelic series) | 10.2 upbm affinity estimate (log intensity, higher = more binding, comparable within an allelic series)
CACTAATC | 12.8 upbm affinity estimate (log intensity, higher = more binding, comparable within an allelic series) | 12.6 upbm affinity estimate (log intensity, higher = more binding, comparable within an allelic series) | 12 upbm affinity estimate (log intensity, higher = more binding, comparable within an allelic series)
GAACGCCC | 8.05 upbm affinity estimate (log intensity, higher = more binding, comparable within an allelic series) | 8.12 upbm affinity estimate (log intensity, higher = more binding, comparable within an allelic series) | 8.13 upbm affinity estimate (log intensity, higher = more binding, comparable within an allelic series)
ACTAATCT | 13.1 upbm affinity estimate (log intensity, higher = more binding, comparable within an allelic series) | 13.1 upbm affinity estimate (log intensity, higher = more binding, comparable within an allelic series) | 12.7 upbm affinity estimate (log intensity, higher = more binding, comparable within an allelic series)
ATAACCCC | 10.6 upbm affinity estimate (log intensity, higher = more binding, comparable within an allelic series) | 10.4 upbm affinity estimate (log intensity, higher = more binding, comparable within an allelic series) | 10.2 upbm affinity estimate (log intensity, higher = more binding, comparable within an allelic series)
AAGGGTGG | 8.2 upbm affinity estimate (log intensity, higher = more binding, comparable within an allelic series) | 8.31 upbm affinity estimate (log intensity, higher = more binding, comparable within an allelic series) | 8.33 upbm affinity estimate (log intensity, higher = more binding, comparable within an allelic series)
GGGTGGCA | 8.24 upbm affinity estimate (log intensity, higher = more binding, comparable within an allelic series) | 8.24 upbm affinity estimate (log intensity, higher = more binding, comparable within an allelic series) | 8.32 upbm affinity estimate (log intensity, higher = more binding, comparable within an allelic series)
ACTGCTGG | 8.37 upbm affinity estimate (log intensity, higher = more binding, comparable within an allelic series) | 8.49 upbm affinity estimate (log intensity, higher = more binding, comparable within an allelic series) | 8.37 upbm affinity estimate (log intensity, higher = more binding, comparable within an allelic series)
ACGTCTCG | 8 upbm affinity estimate (log intensity, higher = more binding, comparable within an allelic series) | 8.27 upbm affinity estimate (log intensity, higher = more binding, comparable within an allelic series) | 8.17 upbm affinity estimate (log intensity, higher = more binding, comparable within an allelic series)
ACACGCCC | 8.11 upbm affinity estimate (log intensity, higher = more binding, comparable within an allelic series) | 8.24 upbm affinity estimate (log intensity, higher = more binding, comparable within an allelic series) | 8.26 upbm affinity estimate (log intensity, higher = more binding, comparable within an allelic series)
ACCCAGTG | 8.01 upbm affinity estimate (log intensity, higher = more binding, comparable within an allelic series) | 8.16 upbm affinity estimate (log intensity, higher = more binding, comparable within an allelic series) | 8.13 upbm affinity estimate (log intensity, higher = more binding, comparable within an allelic series)
GACGCTAC | 8.4 upbm affinity estimate (log intensity, higher = more binding, comparable within an allelic series) | 8.38 upbm affinity estimate (log intensity, higher = more binding, comparable within an allelic series) | 8.27 upbm affinity estimate (log intensity, higher = more binding, comparable within an allelic series)
TAATCCAA | 13 upbm affinity estimate (log intensity, higher = more binding, comparable within an allelic series) | 13 upbm affinity estimate (log intensity, higher = more binding, comparable within an allelic series) | 12.8 upbm affinity estimate (log intensity, higher = more binding, comparable within an allelic series)
GCAACCGC | 8.47 upbm affinity estimate (log intensity, higher = more binding, comparable within an allelic series) | 8.38 upbm affinity estimate (log intensity, higher = more binding, comparable within an allelic series) | 8.34 upbm affinity estimate (log intensity, higher = more binding, comparable within an allelic series)
CGACGGAC | 8.32 upbm affinity estimate (log intensity, higher = more binding, comparable within an allelic series) | 8.15 upbm affinity estimate (log intensity, higher = more binding, comparable within an allelic series) | 8.24 upbm affinity estimate (log intensity, higher = more binding, comparable within an allelic series)
AGGCATAA | 10.3 upbm affinity estimate (log intensity, higher = more binding, comparable within an allelic series) | 10.1 upbm affinity estimate (log intensity, higher = more binding, comparable within an allelic series) | 9.78 upbm affinity estimate (log intensity, higher = more binding, comparable within an allelic series)
GCTTAAGC | 12.8 upbm affinity estimate (log intensity, higher = more binding, comparable within an allelic series) | 12.7 upbm affinity estimate (log intensity, higher = more binding, comparable within an allelic series) | 11.7 upbm affinity estimate (log intensity, higher = more binding, comparable within an allelic series)
CGAACCTC | 8.5 upbm affinity estimate (log intensity, higher = more binding, comparable within an allelic series) | 8.36 upbm affinity estimate (log intensity, higher = more binding, comparable within an allelic series) | 8.33 upbm affinity estimate (log intensity, higher = more binding, comparable within an allelic series)
